Measured values from the supplement of paper PMC8975748.
Counter-ions that a name gives are not always drawn.

test system: Saccharomyces cerevisiae BY4741 SeMeCo community; experiment: z-score of subpopulation abundance vs DMSO median, subpopulation auxotrophic for L; higher = larger share of this subpopulation than in DMSO controls; settings: 10 µM; 24 h; SM minimal medium; subpopulation (auxotrophy): L
Experimental: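 Fluorescent four-plasmid SeMeCo (self-establishing metabolically cooperating S. cerevisiae BY4741 community; plasmids pH-mRuby2, pL-mWasabi, pU-eCFP, pM-TagRFP657) was grown 24 h in minimal SM medium with each Selleck FDA-approved drug at 10 µM in 384-well plates. Cells were fixed and imaged by high-content confocal microscopy. For each auxotrophic subpopulation (and the prototroph), a z-score gives the deviation from the DMSO vehicle-control population median.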

Compound | z-score of subpopulation abundance
CN[C@@H]1[C@@H](O)[C@@H](O[C@@H]2[C@@H](O)[C@H](O[C@H]3O[C@H]([C@@H](C)O)[C@@H](O)[C@H](O)[C@H]3N)[C@@H](N)C[C@H]2N)OC[C@]1(C)O [Geneticin (G418 Sulfate)] | 0.54
CN1[C@@H]2CC[C@H]1C[C@@H](OC(=O)[C@H](CO)c1ccccc1)C2 [Hyoscyamine] | 0.64
CC[C@H]1[C@@H]2C[C@H]3[C@@H]4N(C)c5ccccc5[C@]45C[C@@H]([C@@H]2[C@H]5O)N3[C@@H]1O [Ajmaline] | -0.67
CC(=O)O[C@H]1C[C@@H]2CC[C@@H]3[C@H](CC[C@@]4(C)[C@H]3C[C@H]([N+]3(C)CCCCC3)[C@@H]4OC(C)=O)[C@@]2(C)C[C@@H]1[N+]1(C)CCCCC1 [Pancuronium dibromide] | -0.47
Oc1cccc2cccnc12 [8-Hydroxyquinoline] | -1.01
CC(=O)OCC1=C(C(=O)O)N2C(=O)C(N)C2SC1 (centres undefined) [7-Aminocephalosporanic acid] | 0.13
Cc1cc(O)ccc1Cl [Chlorocresol] | -0.62
C=C(C)[C@H]1Cc2c(ccc3c2O[C@@H]2COc4cc(OC)c(OC)cc4[C@@H]2C3=O)O1 [Rotenone (Barbasco)] | 0.46
CCOC(=O)Nc1ccc(NCc2ccc(F)cc2)cc1N [Retigabine 2HCl] | -0.41
CC1(C)SC2C(N)C(=O)N2C1C(=O)O (centres undefined) [6-Aminopenicillanic acid] | -0.39
O=C(O[C@H]1C[N+]2(CCCOc3ccccc3)CCC1CC2)C(O)(c1cccs1)c1cccs1 [Aclidinium Bromide] | -1.04
O=C(O[C@H]1C[C@H]2CC[C@@H](C1)[N+]21CCCC1)C(O)(c1ccccc1)c1ccccc1 [Trospium chloride] | -0.17
Oc1cc(Cl)ccc1Oc1ccc(Cl)cc1Cl [Triclosan] | -0.94
O=c1cccc2n1C[C@@H]1CNC[C@H]2C1 [Cytisine] | 0.2
CN(C)[C@@H]1C(=O)C(C(N)=O)=C(O)[C@@]2(O)C(=O)C3=C(O)c4c(O)ccc(Cl)c4[C@@](C)(O)[C@H]3C[C@@H]12 [Chlortetracycline HCl] | -0.76
CCN(CC)CCOC(=O)C(O)(c1ccccc1)c1ccccc1 [Benactyzine hydrochloride] | 0.45
CN1[C@@H]2C[C@@H](OC(=O)[C@H](CO)c3ccccc3)C[C@H]1[C@@H]1O[C@@H]12 [Scopolamine HBr] | -0.33

Compound | z-score of subpopulation abundance
CCC1=C[C@H]2CN3CCc4c([nH]c5ccccc45)[C@](C(=O)OC)(C2)[C@H]13 [Catharanthine] | -0.77
CNC1CC(N)C(O)C(OC2OC(CO)C(O)C3OC4(OC(C(N)CO)C(O)C(O)C4O)OC23)C1O (centres undefined) [Hygromycin B] | 0.12
CCN(C)C(=O)Oc1cccc([C@H](C)N(C)C)c1 [Rivastigmine Tartrate] | 1.02
COc1ccc2[nH]cc(CCN)c2c1 [5-Methoxytryptamine] | 0.52
CN(C)C(=O)Oc1ccc[n+](C)c1 [Pyridostigmine Bromide] | 0.3
C[CH2][Hg][S]c1ccccc1C(=O)[O-].[Na+] [Thimerosal] | -2.54
COc1ccc2c(c1)[C@]13CCCC[C@@H]1[C@H](C2)N(C)CC3 [Dextromethorphan hydrobromide hydrate] | 0.57
CC(C)=CCOc1c2occc2cc2ccc(=O)oc12 [Imperatorin] | 1.37
C=CN1CCCC1=O.II [Povidone iodine] | 0.47
CN(C)C(=O)Oc1cccc([N+](C)(C)C)c1 [Neostigmine Bromide] | 0.65
COc1ccc(C=O)cc1 [p-Anisaldehyde] | -0.63
CC[N+](C)(CC)CCOC(=O)C(O)(c1ccccc1)c1ccccc1 [Methylbenactyzine Bromide] | -0.83
CN1[C@@H]2C[C@@H](OC(=O)[C@H](CO)c3ccccc3)C[C@H]1[C@@H]1O[C@@H]12 [Scopolamine HBr trihydrate] | -0.39
C[N+]1(C)[C@@H]2C[C@@H](OC(=O)[C@H](CO)c3ccccc3)C[C@H]1[C@@H]1O[C@@H]12 [Methscopolamine] | 0.57
CCN1CC2(OC(=O)c3ccccc3NC(C)=O)CCC(OC)C34C1C(CC23)C1(O)CC(OC)C2CC4C1(O)C2OC (centres undefined) [Lappaconitine] | 0.34
CN[C@@H]1[C@@H](O)[C@@H](O[C@@H]2[C@@H](O)[C@H](O[C@H]3O[C@H](CN)CC[C@H]3N)[C@@H](N)C[C@H]2N)OC[C@]1(C)O.CN[C@@H]1[C@@H](O)[C@@H](O[C@@H]2[C@@H](O)[C@H](O[C@H]3O[C@H]([C@@H](C)N)CC[C@H]3N)[C@@H](N)C[C@H]2N)OC[C@]1(C)O.CN[C@@H]1[C@@H](O)[C@@H](O[C@@H]2[C@@H](O)[C@H](O[C@H]3O[C@H]([C@@H](C)NC)CC[C@H]3N)[C@@H](N)C[C@H]2N)OC[C@]1(C)O [Gentamicin Sulfate] | -0.91
C#C[C@]1(O)C=C[C@H]2[C@@H]3CCC4=CC(=O)CC[C@@H]4[C@H]3CC[C@@]21CC [Gestodene] | 0.46
